Among all 360,000 compounds or so, about 9,100 (2.5%) were called active. Inconclusive results (about 4%) are left out. Rule as the data show it: active = max response below about -50%; inconclusive = no clear call, values can overlap the other calls; inactive = above that. This excerpt belongs to a sample that is enriched for actives.
% is scaled to controls: 0 for no effect and ±100 for the full control effect.

In the experiment the target is D(3) dopamine receptor (Homo sapiens) (UniProt P35462). Nature of the experiment: qHTS of D3 Dopamine Receptor Antagonist: qHTS. The settings on record: D3R cells, DiscoveRx beta-arrestin luminescence, antagonist mode; hits give low values. The gist of the method: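 Cells plated overnight at 1500 cells/well, then exposed to library compounds with dopamine controls for 90 minutes at 37 degrees C. DiscoveRx reagent added for 30–60 minutes at room temperature; luminescence read, quantitative HTS format.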
D(3) dopamine receptor (Homo sapiens), sequence (P35462 whole entry, looked up): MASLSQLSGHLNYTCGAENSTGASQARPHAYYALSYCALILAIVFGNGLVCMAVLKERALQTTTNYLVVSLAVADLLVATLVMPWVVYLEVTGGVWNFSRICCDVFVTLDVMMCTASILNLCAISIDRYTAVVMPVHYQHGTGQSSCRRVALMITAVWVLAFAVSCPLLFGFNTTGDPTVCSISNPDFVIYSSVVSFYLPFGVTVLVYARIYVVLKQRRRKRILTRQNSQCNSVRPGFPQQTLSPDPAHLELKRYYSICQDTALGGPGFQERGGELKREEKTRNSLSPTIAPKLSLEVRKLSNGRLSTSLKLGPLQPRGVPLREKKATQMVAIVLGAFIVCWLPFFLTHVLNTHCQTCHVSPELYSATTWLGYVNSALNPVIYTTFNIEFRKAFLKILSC
On the technique in general: Quantitative high-throughput screening tests each substance at several concentrations.
For `COc1ccc(NC(=O)C(=O)NCC(c2ccco2)N2CCc3ccccc3C2)cc1` (stereo not given), the max response, negative = inhibition was 6.38% (inactive). To `CC(NCc1nc2ccccc2n1C)C12CC3CC(CC(C3)C1)C2` (stereo not given) belongs -77.6% (active); to `Cc1cc(=O)oc(C)c1C(=O)NCc1ccc(F)cc1`, -14.8% (inactive). To `CCOc1ccc(CCNC(=O)COC(=O)c2ccc(C)c(S(=O)(=O)N3CCOCC3)c2)cc1OCC` belongs -5.11% (inactive). Regarding `Cc1cc(C)c2c(=O)[nH]c(SCC(=O)Nc3ccc(Br)cc3)nc2n1`, the max response, negative = inhibition is -52.3% (active).

For the molecule `Cc1ccc(NC(=O)CCC(=O)N/N=C/c2ccco2)c(C)c1`, the max response, negative = inhibition is 16.8% (inactive). The same measure for `O=C(CN1C(=O)c2cccc3cccc1c23)Nc1ccccc1`: 5.41% (inactive); for `CCc1nnc(NC(=O)CCC(=O)NCc2ccccc2OC)s1`: 14.9% (inactive); for `CCN1CCN(c2ccc([N+](=O)[O-])cc2C(=O)c2ccc(Cl)cc2)CC1`: -55.6% (active). The same measure for `CCCN(CC1COc2ccccc2O1)C(=S)Nc1ccc(C)cc1` (stereo not given): -53.1% (active); for `COc1ccc(CN2CN(C(C)C)CSC2=S)cc1`: -12.9% (inactive). The same measure for `COc1ccccc1CNC(=O)c1cc(-c2cc(Cl)ccc2C)n[nH]1`: 3% (inactive).

For the molecule `CCN(CC)C(=O)CC(c1ccc2c(c1)OCO2)c1c(OC)cc(OC)c2c(-c3ccccc3)cc(=O)oc12` (stereo not given), the max response, negative = inhibition is 0.75% (inactive). To `CCN(CC)CCCN=Cc1c(O)n(-c2ccc(C)cc2)c(=O)c2ccccc12` belongs 9.43% (inactive); to `COc1ccc(NC(=O)C(c2ccncc2)n2c(=O)c(-c3cc4ccccc4[nH]3)nc3ccccc32)cc1` (stereo not given), 12.2% (inactive). The same measure for `COC(=O)CN1C(C)=Nc2ccc(Br)cc2C1c1ccccc1` (stereo not given): -64% (active); for `CC(CC(=O)O)C(=O)c1ccc(Cl)c([N+](=O)[O-])c1` (stereo not given): 7.05% (inactive); for `CCc1nc2c(OCCOc3ccc(F)cc3)cccn2c1N(C)C(=O)c1ccccc1F`: 9.16% (inactive). On to `Oc1c(CN2CCN(c3ccc(F)cc3)CC2)cc(Cl)c2cccnc12`, for which the max response, negative = inhibition was -59.7% (active). The same measure for `CC(C)Cc1nc(N2CCOCC2)c(C#N)c2c1CCC2`: 36.7% (inactive); for `CC(NC(=O)c1cccc(S(=O)(=O)N2CCc3ccccc3C2)c1)c1ccco1` (stereo not given): 4.52% (inactive); for `CN1C[C@@H](CO)O[C@@H](n2cnc3c(N4CCN(CCO)CC4)ncnc32)C1`: 2.48% (inactive). The same measure for `COc1ccc(C(O)c2nc(-c3ccc(OC)nc3)cs2)cc1` (stereo not given): -0.57% (inactive); for `O=C(N/N=C/c1cc(Cl)cc([N+](=O)[O-])c1O)C(O)(c1ccccc1)c1ccccc1`: -89.3% (active); for `Clc1ccc(-n2nnnc2CN2CCCCC2)cc1Cl`: -19.7% (inactive). To `OCCC1CN(Cc2cnc(-c3ccccc3)s2)CCN1CCc1ccccc1` (stereo not given) belongs -27.8% (inactive). As for `CCc1ccccc1N1C(=O)C2C3CC(=O)C(c4ccccc43)C2C1=O` (stereo not given), the max response, negative = inhibition is -6.94% (inactive).

Turning to `CCNC(=O)C1(C)CCCN(Cc2noc(-c3ccccc3OC)n2)C1` (stereo not given), the max response, negative = inhibition is 23.6% (inactive). Turning to `CC(=O)c1cccc(-c2cnc3c(NC=O)cc(-c4ccccc4Oc4ccccc4)cn23)c1`, the max response, negative = inhibition is 31% (inactive). As for `Cc1ccc2[nH]c(=O)c(CN3CCCCC3)c(-c3ccccc3)c2c1`, the max response, negative = inhibition was 16.1% (inactive). To `S=c1[nH]nc(-c2ccncc2)n1/N=C/c1ccccc1Cl` belongs 38% (inactive); to `CCC(=O)c1ccc(OCC(O)CN2C(=O)NC(C)(C)C2=O)cc1` (stereo not given), 0% (inactive); to `CCc1nc2c(OCCOc3ccccc3)cccn2c1N(C)C(=O)c1cccs1`, -19.8% (inactive). The same measure for `O=C1NC[C@H](Cc2ccc(O)cc2)N(C[C@H]2CCCN2C[C@H](Cc2ccccc2)N2C[C@H](Cc3ccccc3)N(CCc3ccccc3)C(=O)C2=O)C1=O`: -27.9% (inactive); for `COc1cc(C(O)c2nc(-c3cccc(C(=O)O)c3)cs2)ccc1F` (stereo not given): 5.94% (inactive). To `CC1(C(=O)NS(=O)(=O)C2CC2)CCCN(C(=O)CSc2ccccc2)C1` (stereo not given) belongs 0% (inactive); to `O=C(Cn1cnc2c(nnn2-c2ccccc2)c1=O)N1CCC(Cc2ccccc2)CC1`, -67.4% (active).

With `CC(C)c1cc(C(=O)N(C)C2CCCN(Cc3ccccc3F)C2)n(C)n1` (stereo not given), the max response, negative = inhibition is -9.14% (inactive). For `O=C(O)c1ccc(/C=C2\SC(=S)N(NC(=O)c3ccc(Br)cc3)C2=O)cc1`, the max response, negative = inhibition was -21.3% (inactive). To `Cc1cccc(C)c1NC(=O)CN1CCN(c2ccc(F)cc2)CC1` belongs -14.3% (inactive); to `COc1ccc2[nH]cc(CCN3C(=O)c4ccc(C(=O)O)cc4C3=O)c2c1`, 11.7% (inactive); to `CC(C)NS(=O)(=O)c1ccc(NC(=O)c2cccnc2)cc1`, 0% (inactive). As to `O=C(NC1CCN(Cc2ccccc2)CC1)c1cc(Br)c(Br)[nH]1`, the max response, negative = inhibition is -86.7% (active).

With `OC(c1ccc(Cl)cc1)c1ncc(-c2ccc(Cl)cc2)[nH]1` (stereo not given), the max response, negative = inhibition was 21.5% (inactive).

Turning to `COc1ccc(NC(=O)N(C)C[C@@H]2OCc3cn(nn3)CCCC(=O)N([C@H](C)CO)C[C@H]2C)c(OC)c1`, the max response, negative = inhibition was -1.72% (inactive).

For the molecule `O=C(NCc1nnnn1-c1ccc(Cl)cc1)c1ccc([N+](=O)[O-])o1`, the max response, negative = inhibition is 10.2% (inactive). As for `CC(=O)c1cc2c(cc1NC(=O)CN1CCCCCC1)OCO2`, the max response, negative = inhibition is -65% (active). The same measure for `CC1(Cc2cccc(C#N)c2)C(=O)Nc2ccc(-c3cccc(C(F)(F)F)c3)cc21` (stereo not given): 19.7% (inactive). To `CCCCCCNC(=O)O[C@H]1CN(C(=O)OC(C)C)N(C(=O)OC(C)C)[C@@H]2CN(S(=O)(=O)c3ccc(C)cc3)C[C@]12O` belongs 1.36% (inactive); to `CCCc1ccc(C(O)c2ncc(-c3cccc(OC)c3)[nH]2)cc1` (stereo not given), 0% (inactive); to `S=C1Nc2cc(Cl)ccc2Sc2ccccc21`, 4.03% (inactive). As for `COc1ccc(C(=O)C(OP(=O)(OC)OC)c2ccccc2OC)cc1` (stereo not given), the max response, negative = inhibition was 2.58% (inactive). Take `Cc1ccccc1-c1n[nH]c(=S)n1/N=C/c1ccc(-c2ccccc2Br)o1`: the max response, negative = inhibition was -16.9% (inactive). On to `CCOC(=O)N1CCN(Cc2nc(Cc3cccc(C(F)(F)F)c3)no2)CC1`, for which the max response, negative = inhibition was -50.2% (active). The same measure for `Cn1c(CCN2CCN(c3ccccn3)CC2)nc2cc(NS(=O)(=O)c3ccc(F)cc3)ccc21`: 0% (inactive). As for `CN(c1ccccc1)S(=O)(=O)c1ccc(C(=O)NCc2cccnc2)cc1`, the max response, negative = inhibition was -14.9% (inactive).

Consider `COc1ccccc1N1CCN(Cc2ccc(OC)c3ccccc23)CC1`, for which the max response, negative = inhibition is -67.7% (active). The same measure for `CCC1(c2ccccc2)NC(=O)N(CC(=O)c2ccc3c(c2)OCO3)C1=O` (stereo not given): 4.79% (inactive).

As to `CCn1c(SCC(=O)NCC2CCCO2)nc2ccccc21` (stereo not given), the max response, negative = inhibition is 1.46% (inactive). The same measure for `CCN(CC)CCNc1ccc(Cl)cc1[N+](=O)[O-]`: -86.2% (active); for `CC(C)c1cc(Cn2c3ccccc3c(=O)n2C(C)Cn2cc(C3CC3)nn2)on1` (stereo not given): 0.832% (inactive). The same measure for `CCN(CC)CCCNC(=O)c1cc(-c2cccc(Cl)c2)on1`: -19.8% (inactive); for `CC(=O)Nc1sc2c(c1C(c1cccc(F)c1)N1CCN(CCO)CC1)CCCC2` (stereo not given): -60.6% (active).

As to `COc1cccc(NC(=O)C2(C)CCN2C(=O)CCC2CCCC2)c1` (stereo not given), the max response, negative = inhibition is 1.34% (inactive).

In the case of `CCOc1cc(/C=N/NC(=O)c2ccncc2)cc(Br)c1O`, the max response, negative = inhibition was 2.27% (inactive). The same measure for `CCOC(=O)c1cnc(-n2nc(C)cc2C)nc1NNc1cc(C)nc(-c2ccccc2)n1`: -53.4% (active); for `CCOc1cc(CNCc2ccccn2)ccc1OCC(=O)NC(C)(C)C`: -58.7% (active); for `CCCc1c(-c2ccccc2F)ncn1Cc1ccccc1OC`: 2.92% (inactive). To `Cc1nccn1-c1ccc(NC(=O)[C@H]2O[C@@H](n3cnc4c(N)ncnc43)[C@H](O)[C@@H]2O)cc1` belongs 9.64% (inactive); to `Cc1cc(S(=O)(=O)Nc2ccc(C(=O)NCC(c3ccco3)N3CCCC3)cc2)ccc1F` (stereo not given), 1.86% (inactive); to `COC(=O)N(C)C[C@@H]1OCc2cnnn2CCCC(=O)N([C@@H](C)CO)C[C@@H]1C`, -14.7% (inactive). The same measure for `CC1(Oc2cccc(F)c2)CCN(Cc2ccccc2OC(F)F)C1` (stereo not given): -21.8% (inactive).

For `CCc1ccc(-c2nn(-c3ccccc3)cc2CSC(=N)N)cc1`, the max response, negative = inhibition was 6.38% (inactive). As to `CCOC(=O)C1CCCN(C(=O)/C=C/c2ccc(OC)cc2)C1` (stereo not given), the max response, negative = inhibition was -24.9% (inactive). The same measure for `O=C(COc1ccc(Cl)cc1[N+](=O)[O-])N1CCCCC1`: -5.15% (inactive); for `Cc1cc(NC(=O)c2cc3ccccc3o2)no1`: 3.37% (inactive); for `COC(=O)c1ccc2nc(-c3cccc(Br)c3)c(Cc3ccc(OC)cc3C)n2c1`: -25.6% (inactive). The same measure for `O=C(NCc1ccco1)c1cccc(-c2ccc3nncn3c2)c1`: -9.17% (inactive); for `Cc1ccc(NC(=O)CN2CCc3ccccc3C2)cc1`: -84.2% (active); for `Cc1ccc(S(=O)(=O)N(CCc2ccccc2)c2ccc3c(c2)C2CC3CCN2C(=O)OCc2ccccc2)cc1` (stereo not given): 0% (inactive). The same measure for `CN(C)C(CNC(=O)Cc1ccc([N+](=O)[O-])cc1)c1ccccc1` (stereo not given): -19% (inactive); for `O=C(C[n+]1cc(-c2ccc(Cl)c(Cl)c2)n2c1CCC2)c1cccs1`: -18.5% (inactive); for `CCC(=O)N1CCCC1(C)C(=O)Nc1ccc2c(c1)CCN2C(C)=O` (stereo not given): 19.1% (inactive).

In the case of `CC1(C(=O)NS(=O)(=O)Cc2cccc(Cl)c2)CCN1C(=O)Cc1ccccc1` (stereo not given), the max response, negative = inhibition is -2.25% (inactive).

Consider `CCOC(=O)C1CCN(C(=O)c2ccccc2N(C)S(=O)(=O)c2ccccc2)CC1`, for which the max response, negative = inhibition is -4.73% (inactive). To `Cc1ccccc1-c1csc(C(O)c2cccc(Cl)c2)n1` (stereo not given) belongs -14.8% (inactive); to `Cc1ccc(CN(C)C[C@@H]2OCc3cnnn3CCCC(=O)N([C@@H](C)CO)C[C@H]2C)cc1`, -25.2% (inactive). To `Nc1ncnc2c1ncn2[C@@H]1O[C@H](C(=O)NCC(F)(F)F)[C@@H](O)[C@H]1O` belongs 14.5% (inactive). Consider `O=[N+]([O-])c1ccc(N2CCNCC2)cc1NCc1cccnc1`, for which the max response, negative = inhibition is 1.82% (inactive). Turning to `COc1ccccc1-c1sc2ccccc2c1-c1ccc(Br)nc1`, the max response, negative = inhibition is -14.1% (inactive).

Values taken from PubChem BioAssay AID652054 (National Center for Advancing Translational Sciences (NCATS), 2013).
